Drawing on the supplement of paper PMC10723795, this text covers nucleolar normality score for one compound.

SMILES strings stand for the structures. ± gives the standard deviation of the averaged measurements.

The assay concerns BJ5TA. As to the kind of experiment: nucleolar normality score relative to DMSO (fraction of DMSO control); RPE1 is a non-cancer human cell line; higher = more normal nucleoli (less nucleolar stress). On the procedure: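 Selected screen hits were validated in hTERT lines (BJ5TA, CHON-002, RPE1) and cancer lines (DLD1, HCT116). Cells were immunostained for nucleolin and UBF and the nucleolar normality score was measured per field of view, with 4 fields per drug. Scores are normalized to each cell line's own DMSO control. Dose and time are not stated for this panel.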
Consider `CC[C@@]1(O)C(=O)OCc2c1cc1n(c2=O)Cc2cc3ccccc3nc2-1` [Camptothecin], for which the nucleolar normality score is 0.473 ± 0.03.
